Data taken from PMC10812921, “Transcriptional Coactivator BOB1 (OBF1, OCA-B) Modulates the Specificity of DNA Recognition by the POU-Domain Factors OCT1 and OCT2 in a Monomeric Configuration”.

How the values were obtained:
[1] = target: POU1 (OCT1 POU domain) (human, UniProt P14859 260-458); assay: EMSA-SELEX-seq; no BOB1; 20 mM Tris-HCl pH 7.6, 140 mM NaCl, 10% glycerol, 0.5 mM EDTA, 0.05% Triton X-100, 0.1 mg/mL BSA, 0.1 mg/mL poly(dI-dC), 5 mM DTT, room temperature, 20 min; high values mean tight binding; conditions: protein: recombinant; dsDNA, one strand shown
Procedure, shortened: (§1)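 Binding preference means the percentage of sequenced 8-mers matching a motif pattern. Tagged POU-domain proteins (30 ng), expressed in E. coli BL21, purified under denaturing conditions and renatured, were mixed with 300 ng of a PCR-amplified double-stranded random 35-nt library, with or without 28 ng coactivator protein, for 20 min at RT in 20 μL Tris–HCl pH 7.6 binding buffer. Selection was repeated over four rounds of excising complex bands from native 6% PAGE, eluting and PCR amplification, followed by Illumina sequencing.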

[2] = target: T1, POU2 (OCT2 POU domain) (human, UniProt P09086 175-386); assay: as above; conditions: protein: recombinant; dsDNA, one strand shown
T1 sequence: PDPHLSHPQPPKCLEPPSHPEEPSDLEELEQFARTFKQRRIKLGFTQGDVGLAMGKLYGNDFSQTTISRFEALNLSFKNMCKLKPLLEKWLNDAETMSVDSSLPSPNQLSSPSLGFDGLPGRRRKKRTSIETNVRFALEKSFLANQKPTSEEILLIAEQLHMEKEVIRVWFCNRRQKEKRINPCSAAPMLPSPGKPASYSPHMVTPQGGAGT
Procedure, shortened: as §1

[3] = target: POU1 (OCT1 POU domain);BOB1 (OBF1, OCA-B) (human;human, UniProt P14859;Q16633 260-458;1-256, |); assay: EMSA-SELEX-seq; with BOB1 (ternary complex band); 20 mM Tris-HCl pH 7.6, 140 mM NaCl, 10% glycerol, 0.5 mM EDTA, 0.05% Triton X-100, 0.1 mg/mL BSA, 0.1 mg/mL poly(dI-dC), 5 mM DTT, room temperature, 20 min; high values mean tight binding; conditions: protein: recombinant;recombinant; copies: 1;1; dsDNA, one strand shown
Procedure, shortened: as §1

[4] = target: T2, POU2 (OCT2 POU domain);BOB1 (OBF1, OCA-B) (human;human, UniProt P09086;Q16633 175-386;1-256, |); assay: as above; conditions: protein: recombinant;recombinant; copies: 1;1; dsDNA, one strand shown
T2 sequence 1: T1 sequence
T2 sequence 2: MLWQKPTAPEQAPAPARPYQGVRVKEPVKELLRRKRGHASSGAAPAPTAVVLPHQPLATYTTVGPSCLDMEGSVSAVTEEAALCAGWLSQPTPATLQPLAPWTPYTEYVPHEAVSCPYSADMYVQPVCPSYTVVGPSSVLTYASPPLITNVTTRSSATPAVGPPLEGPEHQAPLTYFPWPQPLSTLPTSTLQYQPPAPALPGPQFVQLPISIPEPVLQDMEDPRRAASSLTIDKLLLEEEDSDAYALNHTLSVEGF
Procedure, shortened: as §1

Chain of POU1 (OCT1 POU domain) (P14859 260-458): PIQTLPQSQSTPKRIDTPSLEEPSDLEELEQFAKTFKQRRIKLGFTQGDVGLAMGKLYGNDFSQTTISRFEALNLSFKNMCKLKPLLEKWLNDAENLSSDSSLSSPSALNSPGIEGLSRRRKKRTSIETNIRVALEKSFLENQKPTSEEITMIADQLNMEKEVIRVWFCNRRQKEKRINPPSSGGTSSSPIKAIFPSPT

Sequence: AACCGAAA
- binding signal [1]: 0.0271 % of ANNNNAAN 8-mers
- binding signal [2]: 0.0293 % of ANNNNAAN 8-mers
- binding signal [3]: 0.0265 % of ANNNNAAN 8-mers
- binding signal [4]: 0.0256 % of ANNNNAAN 8-mers

Sequence: ACATGAAC
- binding signal [1]: 0.0244 % of ANNNNAAN 8-mers
- binding signal [2]: 0.0334 % of ANNNNAAN 8-mers
- binding signal [3]: 0.0304 % of ANNNNAAN 8-mers
- binding signal [4]: 0.019 % of ANNNNAAN 8-mers

Sequence: AACAGAAT
- binding signal [1]: 0.0645 % of ANNNNAAN 8-mers
- binding signal [2]: 0.0679 % of ANNNNAAN 8-mers
- binding signal [3]: 0.0507 % of ANNNNAAN 8-mers
- binding signal [4]: 0.0594 % of ANNNNAAN 8-mers

Sequence: AAGTAAAT
- binding signal [1]: 0.19 % of ANNNNAAN 8-mers
- binding signal [2]: 0.146 % of ANNNNAAN 8-mers
- binding signal [3]: 0.227 % of ANNNNAAN 8-mers
- binding signal [4]: 0.147 % of ANNNNAAN 8-mers

Sequence: AGCCGAAC
- binding signal [1]: 0.0133 % of ANNNNAAN 8-mers
- binding signal [2]: 0.0161 % of ANNNNAAN 8-mers
- binding signal [3]: 0.016 % of ANNNNAAN 8-mers
- binding signal [4]: 0.014 % of ANNNNAAN 8-mers

Sequence: AATTAAAT
- binding signal [1]: 0.333 % of ANNNNAAN 8-mers
- binding signal [2]: 0.39 % of ANNNNAAN 8-mers
- binding signal [3]: 0.19 % of ANNNNAAN 8-mers
- binding signal [4]: 0.173 % of ANNNNAAN 8-mers

Sequence: AGTTTAAA
- binding signal [1]: 0.0881 % of ANNNNAAN 8-mers
- binding signal [2]: 0.0938 % of ANNNNAAN 8-mers
- binding signal [3]: 0.0808 % of ANNNNAAN 8-mers
- binding signal [4]: 0.0751 % of ANNNNAAN 8-mers

Sequence: ATATTAAA
- binding signal [1]: 0.297 % of ANNNNAAN 8-mers
- binding signal [2]: 0.365 % of ANNNNAAN 8-mers
- binding signal [3]: 0.131 % of ANNNNAAN 8-mers
- binding signal [4]: 0.14 % of ANNNNAAN 8-mers

Sequence: ATGTAAAA
- binding signal [1]: 0.714 % of ANNNNAAN 8-mers
- binding signal [2]: 0.496 % of ANNNNAAN 8-mers
- binding signal [3]: 0.631 % of ANNNNAAN 8-mers
- binding signal [4]: 0.618 % of ANNNNAAN 8-mers

Sequence: ACTTAAAC
- binding signal [1]: 0.0336 % of ANNNNAAN 8-mers
- binding signal [2]: 0.046 % of ANNNNAAN 8-mers
- binding signal [3]: 0.0277 % of ANNNNAAN 8-mers
- binding signal [4]: 0.0355 % of ANNNNAAN 8-mers

Sequence: AAATCAAC
- binding signal [1]: 0.0759 % of ANNNNAAN 8-mers
- binding signal [2]: 0.0921 % of ANNNNAAN 8-mers
- binding signal [3]: 0.096 % of ANNNNAAN 8-mers
- binding signal [4]: 0.0916 % of ANNNNAAN 8-mers

Sequence: ATAAGAAT
- binding signal [1]: 0.114 % of ANNNNAAN 8-mers
- binding signal [2]: 0.143 % of ANNNNAAN 8-mers
- binding signal [3]: 0.0886 % of ANNNNAAN 8-mers
- binding signal [4]: 0.0892 % of ANNNNAAN 8-mers

Sequence: ACCTTAAC
- binding signal [1]: 0.0118 % of ANNNNAAN 8-mers
- binding signal [2]: 0.0173 % of ANNNNAAN 8-mers
- binding signal [3]: 0.0152 % of ANNNNAAN 8-mers
- binding signal [4]: 0.0149 % of ANNNNAAN 8-mers

Sequence: AATCTAAC
- binding signal [1]: 0.0328 % of ANNNNAAN 8-mers
- binding signal [2]: 0.0339 % of ANNNNAAN 8-mers
- binding signal [3]: 0.0316 % of ANNNNAAN 8-mers
- binding signal [4]: 0.0272 % of ANNNNAAN 8-mers

Sequence: ATCTTAAA
- binding signal [1]: 0.0648 % of ANNNNAAN 8-mers
- binding signal [2]: 0.0552 % of ANNNNAAN 8-mers
- binding signal [3]: 0.0515 % of ANNNNAAN 8-mers
- binding signal [4]: 0.0636 % of ANNNNAAN 8-mers

Sequence: AGTCGAAG
- binding signal [1]: 0.0305 % of ANNNNAAN 8-mers
- binding signal [2]: 0.0357 % of ANNNNAAN 8-mers
- binding signal [3]: 0.023 % of ANNNNAAN 8-mers
- binding signal [4]: 0.0347 % of ANNNNAAN 8-mers

Sequence: AAGAAAAT
- binding signal [1]: 0.158 % of ANNNNAAN 8-mers
- binding signal [2]: 0.125 % of ANNNNAAN 8-mers
- binding signal [3]: 0.226 % of ANNNNAAN 8-mers
- binding signal [4]: 0.0958 % of ANNNNAAN 8-mers

Sequence: ATCGTAAA
- binding signal [1]: 0.0553 % of ANNNNAAN 8-mers
- binding signal [2]: 0.0552 % of ANNNNAAN 8-mers
- binding signal [3]: 0.0531 % of ANNNNAAN 8-mers
- binding signal [4]: 0.0471 % of ANNNNAAN 8-mers

Sequence: AAACAAAC
- binding signal [1]: 0.066 % of ANNNNAAN 8-mers
- binding signal [2]: 0.0506 % of ANNNNAAN 8-mers
- binding signal [3]: 0.109 % of ANNNNAAN 8-mers
- binding signal [4]: 0.0512 % of ANNNNAAN 8-mers

Sequence: AAAGAAAG
- binding signal [1]: 0.0679 % of ANNNNAAN 8-mers
- binding signal [2]: 0.0719 % of ANNNNAAN 8-mers
- binding signal [3]: 0.08 % of ANNNNAAN 8-mers
- binding signal [4]: 0.0619 % of ANNNNAAN 8-mers

Sequence: ATACAAAG
- binding signal [1]: 0.0984 % of ANNNNAAN 8-mers
- binding signal [2]: 0.0938 % of ANNNNAAN 8-mers
- binding signal [3]: 0.139 % of ANNNNAAN 8-mers
- binding signal [4]: 0.09 % of ANNNNAAN 8-mers

Sequence: AGTTAAAC
- binding signal [1]: 0.0461 % of ANNNNAAN 8-mers
- binding signal [2]: 0.0593 % of ANNNNAAN 8-mers
- binding signal [3]: 0.0499 % of ANNNNAAN 8-mers
- binding signal [4]: 0.0553 % of ANNNNAAN 8-mers

Sequence: ATCATAAT
- binding signal [1]: 0.131 % of ANNNNAAN 8-mers
- binding signal [2]: 0.164 % of ANNNNAAN 8-mers
- binding signal [3]: 0.0706 % of ANNNNAAN 8-mers
- binding signal [4]: 0.0636 % of ANNNNAAN 8-mers

Sequence: ATTGGAAA
- binding signal [1]: 0.0927 % of ANNNNAAN 8-mers
- binding signal [2]: 0.0794 % of ANNNNAAN 8-mers
- binding signal [3]: 0.11 % of ANNNNAAN 8-mers
- binding signal [4]: 0.0735 % of ANNNNAAN 8-mers

Sequence: AACGGAAA
- binding signal [1]: 0.0561 % of ANNNNAAN 8-mers
- binding signal [2]: 0.0552 % of ANNNNAAN 8-mers
- binding signal [3]: 0.0741 % of ANNNNAAN 8-mers
- binding signal [4]: 0.0561 % of ANNNNAAN 8-mers

Sequence: ACCTGAAT
- binding signal [1]: 0.0583 % of ANNNNAAN 8-mers
- binding signal [2]: 0.0656 % of ANNNNAAN 8-mers
- binding signal [3]: 0.0359 % of ANNNNAAN 8-mers
- binding signal [4]: 0.0438 % of ANNNNAAN 8-mers

Sequence: AGGGAAAC
- binding signal [1]: 0.0648 % of ANNNNAAN 8-mers
- binding signal [2]: 0.0518 % of ANNNNAAN 8-mers
- binding signal [3]: 0.0991 % of ANNNNAAN 8-mers
- binding signal [4]: 0.0413 % of ANNNNAAN 8-mers

Sequence: ACAACAAG
- binding signal [1]: 0.0248 % of ANNNNAAN 8-mers
- binding signal [2]: 0.0167 % of ANNNNAAN 8-mers
- binding signal [3]: 0.0187 % of ANNNNAAN 8-mers
- binding signal [4]: 0.014 % of ANNNNAAN 8-mers
